Experiments:
Settings in all cases: concentration: 1 μM, replicates: in singlicate; n = 1
[1] = system: CAMK2G
[2] = system: CAMK4
[3] = system: CAMKK1
[4] = system: CAMKK2
[5] = system: CASK
[6] = system: T1, CDC2L1
T1 construct: gene CDK11B

[7] = system: CDC2L2
[8] = system: T2, CDC2L5
T2 construct: gene CDK13

[9] = system: T3, CDK11
T3 construct: gene CDK19

[10] = system: CDK2
[11] = system: CDK3
[12] = system: CDK4-cyclinD1
[13] = system: CDK4-cyclinD3
[14] = system: CDK4
[15] = system: CDK5
[16] = system: CDK7
[17] = system: CDK8
[18] = system: CDK9
[19] = system: CDKL1
[20] = system: CDKL2
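Note: KINOMEscan kinase panel screen.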

Structure (SMILES) | %Inh [1] [%] | %Inh [2] [%] | %Inh [3] [%] | %Inh [4] [%] | %Inh [5] [%] | %Inh [6] [%] | %Inh [7] [%] | %Inh [8] [%] | %Inh [9] [%] | %Inh [10] [%] | %Inh [11] [%] | %Inh [12] [%] | %Inh [13] [%] | %Inh [14] [%] | %Inh [15] [%] | %Inh [16] [%] | %Inh [17] [%] | %Inh [18] [%] | %Inh [19] [%] | %Inh [20] [%]
CCC(=O)c1c(-c2ccccc2)c2cc(Cl)ccc2c(=O)n1Cc1cc(S(C)(=O)=O)n(CC(F)F)n1 | 0 | 0 | 0 | 6 | 5 | 1 | 2 | 24 | 0 | 0 | 0 | 0 | 0 | 0 | 0 | 0 | 0 | 2 | 0 | 0
O=c1cc(N2CCOCC2)nc2n(Cc3ccc(F)c(Cl)c3)ccn12 [GSK2297099] | 28 | 0 | 28 | 24 | 2 | 3 | 28 | 0 | 0 | 0 | 6 | 0 | 20 | 0 | 0 | 0 | 10 | 7 | 10 | 8
COc1cccc(C2=C(N(C)c3ccccc3)C(=O)NC2=O)c1 [SB-334865] | 9 | 0 | 0 | 0 | 30 | 43 | 27 | 0 | 0 | 3 | 12 | 2 | 8 | 0 | 0 | 0 | 6 | 39 | 0 | 23
Fc1cccc(CSc2nnc(-c3ccc4c(c3)CCO4)o2)c1 | 20 | 0 | 9 | 6 | 0 | 0 | 0 | 17 | 0 | 8 | 0 | 0 | 17 | 0 | 4 | 0 | 0 | 0 | 3 | 4
Cc1ccc(-c2ccc3c(ccc4sc5c(c43)NC[C@@H](C)N=C5N(C)C)n2)cn1 | 0 | 20 | 0 | 0 | 2 | 4 | 0 | 0 | 0 | 0 | 0 | 0 | 0 | 0 | 0 | 6 | 0 | 0 | 0 | 0
COc1cc(OC)cc(-c2cc3cnc(N)nc3nc2NC(=O)NC(C)(C)C)c1 | 23 | 0 | 16 | 29 | 0 | 2 | 0 | 0 | 0 | 0 | 14 | 0 | 8 | 0 | 0 | 31 | 0 | 0 | 0 | 0
O=C(Nc1n[nH]c2nc(-c3ccccc3)c(Cl)cc12)C1CC1 [SB-734909] | 0 | 0 | 0 | 1 | 35 | 0 | 18 | 0 | 0 | 2 | 0 | 0 | 0 | 9 | 0 | 15 | 3 | 0 | 41 | 35
O=C(Nc1n[nH]c2nc(-c3ccccc3)c(Br)cc12)C1CC1 [SB-708998] | 4 | 0 | 0 | 0 | 0 | 0 | 0 | 0 | 0 | 0 | 0 | 0 | 0 | 10 | 10 | 1 | 0 | 0 | 0 | 30
O=C(NCCNc1ccnc(Nc2ccc(F)cc2)n1)Nc1ccc2c(c1)OCO2 [GSK1379882] | 21 | 0 | 10 | 15 | 18 | 9 | 20 | 0 | 10 | 0 | 0 | 0 | 0 | 8 | 0 | 0 | 25 | 7 | 0 | 15
Nc1n[nH]c2nnc(-c3ccccc3)c(-c3ccccc3)c12 [GW554060] | 17 | 0 | 13 | 11 | 71 | 0 | 0 | 0 | 0 | 0 | 17 | 2 | 0 | 22 | 0 | 0 | 14 | 0 | 0 | 0
C[C@@H]1CC[C@H](C(=O)NC2CCCCC2)CN1c1cc(-c2ccc3c(N)n[nH]c3c2)nc(N)n1 [GSK2291363] | 38 | 0 | 24 | 37 | 18 | 0 | 23 | 0 | 7 | 1 | 18 | 0 | 0 | 14 | 15 | 0 | 37 | 0 | 0 | 26
